Over roughly 33,000 sequences, “E-score (-0.5 to 0.5)” has its median near -0.056; the highest 2% begin near 0.38. For the sample, the highest values were picked, then their nearest neighbours and some sequences at random.
target: Stb4 (UniProt P50104); assay: PBM E-score (8-mer binding enrichment) (E-score (-0.5 to 0.5)); higher = stronger / more preferred TF binding; conditions: protein concentration: 200 nM; construct: GST-DNA-binding domain
Procedure: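 Universal 'all 10-mer' protein binding microarrays (Agilent AMADID 015681) probed with GST-tagged S. cerevisiae TFs (full-length or DBD) made by in vitro transcription/translation (PURExpress), about 100-200 nM. Bound TF was detected with fluorescent anti-GST. Each ungapped 8-mer (which stands for itself and its reverse complement) is scored by the PBM enrichment score (E-score), a modified Wilcoxon-Mann-Whitney statistic from -0.5 to +0.5, computed with the Universal PBM Analysis Suite. Scale: above 0.35 generally sequence-specific binding.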

UniProt P50104, sequence (P50104 whole entry, the tested form may be a part): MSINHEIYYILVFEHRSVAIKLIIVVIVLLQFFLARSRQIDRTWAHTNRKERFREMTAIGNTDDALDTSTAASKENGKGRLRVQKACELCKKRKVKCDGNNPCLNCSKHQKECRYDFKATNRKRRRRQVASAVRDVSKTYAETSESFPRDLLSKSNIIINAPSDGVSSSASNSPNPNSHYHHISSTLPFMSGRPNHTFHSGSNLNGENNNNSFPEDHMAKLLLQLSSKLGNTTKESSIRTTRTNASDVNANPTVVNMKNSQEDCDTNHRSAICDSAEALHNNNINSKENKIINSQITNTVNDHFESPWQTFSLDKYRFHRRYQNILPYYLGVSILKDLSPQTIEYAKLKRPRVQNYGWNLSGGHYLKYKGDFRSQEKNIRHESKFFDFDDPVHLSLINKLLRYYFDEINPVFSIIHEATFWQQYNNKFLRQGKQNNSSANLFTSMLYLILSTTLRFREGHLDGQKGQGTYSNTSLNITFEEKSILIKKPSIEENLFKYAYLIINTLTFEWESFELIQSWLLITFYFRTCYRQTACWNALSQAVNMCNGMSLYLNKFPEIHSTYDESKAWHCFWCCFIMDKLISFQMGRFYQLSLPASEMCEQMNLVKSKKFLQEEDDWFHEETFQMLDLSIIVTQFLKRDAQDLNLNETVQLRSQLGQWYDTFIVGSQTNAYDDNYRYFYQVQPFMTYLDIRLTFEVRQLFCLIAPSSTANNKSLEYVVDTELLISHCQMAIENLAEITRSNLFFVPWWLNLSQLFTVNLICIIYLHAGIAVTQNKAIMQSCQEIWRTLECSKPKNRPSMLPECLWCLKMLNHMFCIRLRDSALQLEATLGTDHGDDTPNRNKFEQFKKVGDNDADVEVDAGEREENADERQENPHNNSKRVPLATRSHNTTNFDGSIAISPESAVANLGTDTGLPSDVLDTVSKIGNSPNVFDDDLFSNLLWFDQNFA

Row | Sequence | PBM E-score
1 | CCGAAAGC | 0.377
2 | AGCTTCGA | -0.189
3 | CACAACGA | 0.0887
4 | AGGGCTGC | -0.134
5 | GACCACGA | -0.259
6 | CATTCGGA | 0.383
7 | AGGAGAAC | -0.179
8 | GAGCCGAA | 0.423
9 | AGTAGATA | -0.0337
10 | CTTAGAAG | -0.29
11 | CACGAGGG | -0.0631
12 | TATGACGA | -0.111
13 | GTACGGGA | 0.222
14 | CATTCAAA | 0.048
15 | CGGATCTC | 0.3
16 | CTAAGTCA | -0.0795
17 | CCCTACAA | -0.218
18 | AACTCGGG | 0.383
19 | CCGCTACA | 0.109
20 | CCCTCGTC | 0.0826
21 | GCCATGGC | -0.361
22 | ATTAGCAC | 0.00903
23 | GAATCCAC | -0.134
24 | CAACTAGG | -0.0487
25 | AGCCGACT | 0.261

Row | Sequence | PBM E-score
26 | AATTCGGA | 0.447
27 | GGGTCTAA | -0.0158
28 | TGCGAGCA | -0.165
29 | TTTCGAAA | -0.307
30 | CGCCCGGA | 0.328
31 | ACCAATGC | -0.00399
32 | AAAAGATT | -0.0765
33 | ACGAGACC | -0.0429
34 | CGGATCAG | 0.33
35 | CTCCGCGC | 0.168
36 | AGCCGGCT | 0.238
37 | ACGATACG | -0.314
38 | CAGATCCC | 0.00572
39 | GCCGAGAA | 0.406
40 | CTCGGACC | 0.412
41 | CGACCAAG | -0.184
42 | AAAGCAAG | 0.149
43 | GTATCATA | -0.0852
44 | ACGATTCT | -0.05
45 | CGGGCCGC | 0.309
46 | AGACTGAG | -0.107
47 | CACGAGCA | -0.18
48 | CCGAGGGA | 0.386
49 | ATCCGGTG | 0.397
50 | AAAGCTCA | -0.202

Row | Sequence | PBM E-score
51 | CTCGAGGA | -0.188
52 | CGCCGATC | 0.241
53 | CGCGGAAC | 0.395
54 | TCAGAGGA | -0.183
55 | AGGAAACG | -0.164
56 | CCGAGCGA | 0.403
57 | CCCTTCGA | -0.0805
58 | CCTCGGAC | 0.321
59 | ATATCCAA | 0.0444
60 | ACGATTCC | 0.06
61 | CCTTTGTC | -0.141
62 | GCCCAGGA | -0.0894
63 | ATGGCTAA | -0.0251
64 | GCAGCCTA | -0.153
65 | ACCAATCT | 0.0037
66 | AAATCATG | -0.27
67 | ATCTATCA | -0.0983
68 | AGACACTA | 0.00615
69 | CCGGATCA | 0.383
70 | GACGGATC | 0.265
71 | AAGCTTGC | -0.209
72 | ACCAGCCA | -0.0271
73 | ATTCCGCA | 0.169
74 | GTGCCAGA | -0.31
75 | CTCGGGGA | 0.349

Row | Sequence | PBM E-score
76 | ACTGAGTC | -0.0516
77 | GCTCCGAA | 0.4
78 | GAAGTTGA | -0.085
79 | CCGGCATC | 0.28
80 | TTCCACAA | 0.0123
81 | CCGCTCGA | 0.11
82 | ATTGATCG | 0.0261
83 | ATCTCGAG | -0.0973
84 | AGTATCCA | 0.0731
85 | GAAGAGGC | -0.016
86 | AACTTCCA | 0.132
87 | CCTTTCAA | -0.112
88 | AAATTCCA | -0.0536
89 | TCAGAAGA | -0.217
90 | CCTCCGGC | 0.295
91 | CTTCGGAA | 0.485
92 | GTCACCAC | -0.103
93 | ACTCCCGA | 0.411
94 | TGACGGAA | 0.312
95 | CCTCCCGC | 0.133
96 | GCGTCTGA | -0.15
97 | ATTTGAGG | -0.0518
98 | AATTTCCT | -0.0502
99 | ATTCTCGC | -0.286
100 | GCTCCGGA | 0.346

Row | Sequence | PBM E-score
101 | ACCGCTTG | -0.0825
102 | AGTTAAAA | 0.045
103 | ACGATCCG | 0.399
104 | CGTAAACA | 0.055
105 | CCACTGGG | -0.231
106 | CATATCCC | 0.0584
107 | CGGAAACG | 0.384
108 | CCCGTCGA | 0.102
109 | AACCCGAG | 0.406
110 | TCCGGACA | 0.322
111 | GCCATAAC | -0.211
112 | GTAGCCGA | 0.4
113 | TACGAAAA | -0.0536
114 | CGGAAAAA | 0.446
115 | CCGGTCAC | 0.108
116 | TAACCCGA | 0.385
117 | ACTTTCGA | -0.0194
118 | AGGCAGTC | -0.144
119 | AGCTCGTG | 0.0631
120 | CACCTCGC | 0.0165
121 | CCTATTCA | -0.0251
122 | ATATCCGG | 0.424
123 | CGGACAAG | 0.138
124 | ACGAAAAC | 0.154
125 | AACAGGAA | -0.219

Row | Sequence | PBM E-score
126 | GTCGTCCA | -0.096
127 | ACACGAGT | -0.0741
128 | CGACCCGC | 0.173
129 | CCGAGACC | 0.431
130 | GCCGAGAC | 0.392
131 | ATCCTCGC | -0.0124
132 | ACTTCCGA | 0.479
133 | CCGAGCAC | 0.413
134 | ACTCGGAG | 0.362
135 | ACTCGGCC | 0.232
136 | ATCCGGAC | 0.336
137 | CCCCGACA | 0.16
138 | TAGAGATA | -0.0379
139 | ATGGTTTG | 0.117
140 | TCGCATAA | -0.0545
141 | ACGTTCCA | -0.0774
142 | CTAAATCC | 0.205
143 | TATCGGAA | 0.431
144 | GTACGGAA | 0.323
145 | CCGAAAGA | 0.388
146 | AGTATCCG | 0.436
147 | ATTCGGGA | 0.415
148 | ATCAAGGC | -0.111
149 | ACCTTCCC | 0.0875
150 | GTCAGAAA | -0.203

Row | Sequence | PBM E-score
151 | CATCCGCC | 0.4
152 | CGGAACTC | 0.401
153 | GATGCGGC | 0.0547
154 | GTGTGCAA | -0.127
155 | GGAACCGA | 0.343
156 | ATGATTTC | 0.0687
157 | CATCTGTC | 0.0312
158 | TATACCGA | 0.383
159 | GCCGAGGA | 0.4
160 | CACGAATA | -0.22
161 | AAGGCCTT | -0.207
162 | CAATTTAA | -0.105
163 | AGCCAGAT | 0.0138
164 | AGGAAGAA | -0.278
165 | CCTCGGGC | 0.288
166 | CACTCGTA | -0.292
167 | ATTGACGA | -0.138
168 | CACGGAAC | 0.352
169 | CGGATCAA | 0.401
170 | AATTTCGC | 0.123
171 | GTTCCGGA | 0.435
172 | TCTGGACA | -0.0785
173 | GTCCGAAC | 0.335

Reference: the supplement of paper PMC3334620
